iPSC survival up – enhancers of human iPSC single-cell survival; hiPSC single-cell survival, ATPlite luminescence; 100% = ROCK inhibitor wells, 0% = DMSO; survival enhancement, % at 20 µM; actives 0.044% (n = 360,000); AID 602274; in the data active = survival enhancement above about 18%;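 also: cells exposed to compounds for 16 hours before the ATP read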
MIN6 prolif – MIN6 beta-cell proliferation induction; MIN6 cells proliferation, ATPlite luminescence, 48 h; cells starved in 0.2% serum; 100% = growth in 10% serum; proliferation, % at 10 µM; actives 0.29% (n = 330,000);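 active = compounds whose signal lies at least 3.5 SD above the mean of all wells on their plate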;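 also: 0% = DMSO-treated cells in low-serum medium and 100% = 10% serum control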
Cardio protect – myocardial damage modulation in H9c2 cells; H9c2 cardiomyocytes, H2O2 injury protection, ATPLite, 2 h; protection from H2O2 cell death, % at 20 µM; actives 0.63% (n = 360,000);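 active = compounds giving at least 50% protection of heart cells from peroxide-induced death in the single-dose screen, raw or plate-pattern-corrected value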;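 also: 0% = DMSO wells with peroxide and 100% = DMSO wells without peroxide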
Myeloid diff MLP – myeloid differentiation induction. actives 1% (n = 360,000). calls only at 10 µM. ER-HoxA9 myeloid progenitors, lysozyme-GFP differentiation, flow cytometry;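 active = normalized GFP-positive differentiation at or above the plate's own cutoff, the solvent-only control mean plus 3 SD; inconclusive = no clear call, values can overlap the other calls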;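 also: cells exposed to compound for four days before flow analysis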
ABCB6 inh MLPCN – blocks the human ABCB6 transporter; actives 0.19% (n = 360,000); AID 602162; K562-ABCB6 porphyrin accumulation, flow cytometry, 1 h; active compounds read low; fluorescence ratio to DMSO, % at 10 µM;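 active = fluorescence ratio to DMSO below 75%, the collection mean minus 3 SD; inconclusive = too few cells collected in the well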;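 also: signal is porphyrin accumulated inside mitochondria; 100% equals median channel fluorescence of DMSO control wells; lower ratio means ABCB6 inhibition with less porphyrin fluorescence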
Target sequence (Q9NP58 whole entry, looked up): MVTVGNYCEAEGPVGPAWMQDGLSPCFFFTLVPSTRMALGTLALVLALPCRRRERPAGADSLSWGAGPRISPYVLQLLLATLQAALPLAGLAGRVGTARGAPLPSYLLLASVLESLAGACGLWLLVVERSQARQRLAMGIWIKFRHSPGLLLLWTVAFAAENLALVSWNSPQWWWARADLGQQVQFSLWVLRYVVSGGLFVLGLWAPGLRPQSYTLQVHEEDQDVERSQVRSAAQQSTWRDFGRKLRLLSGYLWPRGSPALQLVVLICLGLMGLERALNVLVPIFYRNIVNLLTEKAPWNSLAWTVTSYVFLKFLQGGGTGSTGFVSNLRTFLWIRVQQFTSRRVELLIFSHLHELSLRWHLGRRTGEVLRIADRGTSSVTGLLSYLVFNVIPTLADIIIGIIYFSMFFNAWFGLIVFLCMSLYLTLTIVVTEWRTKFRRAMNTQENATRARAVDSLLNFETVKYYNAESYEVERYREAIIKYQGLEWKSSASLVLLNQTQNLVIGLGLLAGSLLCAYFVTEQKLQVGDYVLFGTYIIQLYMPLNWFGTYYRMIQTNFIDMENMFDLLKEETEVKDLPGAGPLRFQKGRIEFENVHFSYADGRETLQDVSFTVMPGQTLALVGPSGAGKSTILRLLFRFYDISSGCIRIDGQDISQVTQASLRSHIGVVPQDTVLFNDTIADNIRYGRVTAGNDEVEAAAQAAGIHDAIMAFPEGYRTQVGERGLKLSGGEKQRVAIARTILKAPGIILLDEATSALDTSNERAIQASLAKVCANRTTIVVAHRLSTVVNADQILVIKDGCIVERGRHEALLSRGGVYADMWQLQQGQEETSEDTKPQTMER
The depositor's hits bear a star; i = inactive; ? = inconclusive; nt = not tested or not shown; + = active, no number; ! = not confirmed by another sample. Hits are enriched below; roughly 2.2% of the tested compounds scored in any of these assays.

SMILES	iPSC survival up	MIN6 prolif	Cardio protect	Myeloid diff MLP	ABCB6 inh MLPCN
CCN(CC)CCNC(=O)c1ccc(NC(C)=O)cc1	3	1	1	+!	108
COc1ccc(-c2cc(-c3ccc(O)cc3)nc(N)c2C#N)cc1	-1	-2	-5	i	102
CCN(NC(=O)C(O)(c1ccccc1)c1ccccc1)C(=O)c1ccccc1	-1	3	1	i	96
CC(=O)N(C1=C(O)c2ccccc2C(=O)C1=O)C1CCCCC1	0	-2	-2	i	88
CCOC(=O)C1=C(COC(=O)c2cc(OC)c(OC)c(OC)c2)NC(=O)NC1C (centres undefined)	0	1	60*	i	98
Cc1cc(C)c2c(c1)/C(=N\N=c1\sc3ccccc3n1C)C(=O)N2	1	-6	8	+	114
Nc1cccc(C(=O)Nc2ccc3nc(-c4cccnc4)[nH]c3c2)c1	0	-1	10	i	98
CCN1C(=O)/C(=C\c2nc3ccccc3c(=O)n2-c2ccccc2)c2ccccc21	1	-6	16	i	97
COCCN(Cc1ccccc1)C(=O)Cc1ccc(OC)c(S(=O)(=O)N2CCOCC2)c1	0	1	-1	i	99
CCOC(=O)c1sc2nc(C)cc(C)c2c1N	-1	-1	2	i	94
O=C(NCCc1ccccc1)C(c1cccs1)N(C(=O)c1csnn1)C1CC1 (centres undefined)	1	-2	4	i	98
COc1ccc(OCC(O)Cn2c(Nc3cccc(C)c3)nc3c2c(=O)n(C)c(=O)n3C)cc1 (centres undefined)	2	0	64*	i	101
COc1cccc(C2c3cc4c(cc3OC(N3CCOCC3)C2C)OCO4)c1O (centres undefined)	0	nt	3	+	94
O=C(c1cc(=O)[nH]c2ccccc12)N1CCN(S(=O)(=O)c2ccc3ccccc3c2)CC1	3	-4	103*	i	100
COc1ccccc1N(CC(=O)NC1CCCCC1)C(=O)Cn1nnc(-c2ccc(C)o2)n1	0	2	2	nt	91
Cn1cccc1/C=C1\CC(C(C)(C)C)C/C(=C\c2cccn2C)C1=O (centres undefined)	-2	-6	-1	+	295
COc1ccc(CC2C(=O)OC(C)(C)OC2=O)c(Cl)c1OC	0	-1	6	nt	105
Oc1ccc(C2CNCCc3c2cc(O)c(O)c3Cl)cc1 (centres undefined)	3	-4	58*!	i	110
COc1cc(C(=O)N/N=C(\c2ccccc2)c2ccccn2)cc(OC)c1OC	-2	-6	78*	?	96
CC[C@H]1OC(=O)[C@H](C)[C@@H](O[C@H]2C[C@@](C)(OC)[C@@H](O)[C@H](C)O2)[C@H](C)[C@@H](O[C@@H]2O[C@H](C)C[C@H](N(C)C)[C@H]2O)[C@](C)(O)C[C@@H](C)C(=O)[C@H](C)[C@@H](O)[C@]1(C)O	-2	nt	13	i	96
COc1cc(-c2nnc(-c3cccs3)o2)cc(OC)c1OC	0	-2	8	i	97
COc1ccc(C2=NN(C(=O)COC(=O)c3ccc(NC(=O)CC#N)cc3)C(c3ccco3)C2)cc1 (centres undefined)	-1	5	-5	+	88
COc1cc(NC(=O)c2cc3nc(-c4ccccc4)cc(-c4ccccc4)n3n2)cc(OC)c1OC	-1	-4	80*	i	102
N#Cc1c(C(F)(F)F)cc(-c2ccco2)nc1SCc1ccncc1	-1	-2	-10	+	109
O=c1c(OC2OC(CO)C(O)C(O)C2O)c(-c2ccc(O)c(O)c2)oc2cc(O)cc(O)c12 (centres undefined)	-3	2	-2	i	93
SMILES	iPSC survival up	MIN6 prolif	Cardio protect	Myeloid diff MLP	ABCB6 inh MLPCN
CC[C@]12C(=O)N(C)C[C@H]([C@@H]3C(=O)N(Cc4ccccc4)C(=O)[C@@H]31)N2C(=O)c1ccccc1	-2	nt	6	+	99
COc1ccc(C2CCCCCN2C(=O)C2CCN(S(=O)(=O)c3cccc(C(C)=O)c3)CC2)cc1 (centres undefined)	0	nt	83*	i	101
C=CCn1c(CNc2ccc(C)cc2)nnc1SCC(=O)N/N=C/c1ccc(O)cc1O	-3	-3	68*	i	94
COC(=O)c1sc(NC(=O)CSc2nncs2)c(C(=O)OC)c1C	9	4	6	i	92
Cc1cccc(NC(=O)CN2C(=O)N/C(=C/c3cc(C)n(C(C)C)c3C)C2=O)c1	0	-2	4	i	99
Cc1ccc2c(c1)S/C(=C/c1ccc[n+](C)c1)N2CCO	-1	-7	-11	+	172
Cc1cc2cc(CNC(=S)Nc3ccc(OC(F)(F)F)cc3)ccc2[nH]1	-2	-6	-18	i	102
CCOc1ccc2nc3cc(NCc4ccc(OC)cc4)ccc3c(N)c2c1	-1	-5	-22	+	243
CCOc1ccccc1NC(=O)C(=O)N/N=C/c1cc(Br)ccc1O	0	-4	57*	?	101
COc1cc(/C=N/NC(=O)c2ccc(=O)[nH]n2)ccc1O	2	0.0*	-1	i	95
C/C(=N\NC(=O)c1ccc(CSc2cccc3cccnc23)cc1)C1CCCCC1	1	0	-6	+	91
Cn1nccc1-c1ccc(C(=O)NCc2ccco2)c2occc12	8	nt	-4	i	94
CN(CC(=O)Nc1cccc(F)c1)C(=O)Cc1n[nH]c(=O)c2ccccc12	0	-1	74*	i	97
OCCCCNCc1ccc(OCc2ccc(Cl)cc2)cc1	-4	-1	15	i	96
CC1=NCCN1S(=O)(=O)c1cc([N+](=O)[O-])ccc1Cl	-1	2	-1	i	92
C/C=C(\C)C(=O)NCCN1C2=NC[C@H](C)N2C[C@@H]1Cc1ccc(OC)cc1	3	-3	7	i	98
O=C(O)CCNc1nc(C(F)(F)F)nc2ccccc12	-2	-1	2	+	99
COc1cccc(/C=N/NC(=O)C(=O)NCc2cccnc2)c1O	-1	-1	79*	i	104
CN(Cc1cc2ccccc2[nH]c1=O)S(=O)(=O)c1ccccc1	-2	-2	6	i	95
COc1cc(OC)c(OC)cc1/C=N/NC(=O)c1cc(-c2cccn2C)n[nH]1	0	0	44	i	95
COc1ccc(-c2cc(C(F)(F)F)nc(SCC(=O)N(C)Cc3cnn(C)c3C)n2)cc1OC	-2	-1	2	i	102
Cc1ccc(N(CC(=O)Nc2ccc(C)cn2)S(=O)(=O)c2c(C)nn(C)c2C)cc1	2	0	3	i	97
CN(c1ccccc1)S(=O)(=O)c1cccc(NC(=O)Cc2n[nH]c(=O)c3ccccc23)c1	-1	-3	33	i	97
Nc1nc(N)c(Cc2ccc(Cl)cc2Cl)c(N)n1	0	1	-9	+	104
COc1cc(OC)c(OC)cc1/C=N/Nc1nc2ccccc2[nH]1	0	-2	7	i	98
O=c1[nH]c(Nc2ccccc2)cc2cc(Br)ccc12	0	-5	3	i	102
Cc1ccc(NC(=O)C(C)Sc2nnc3ccccn23)cc1 (centres undefined)	0	-5	2	i	105
O=C(NC(=S)Nc1cc(Cl)ccc1O)c1cccc(Br)c1	1	-2	-4	+	104

Screens as filed in PubChem BioAssay.
